# Measurements published in publication PMC7862700, “An all-to-all approach to the identification of sequence-specific readers for epigenetic DNA modifications on cytosine”.
# Legend:
# Experiment in all cases: DAPPL (digital affinity profiling via proximity ligation, sequencing); 10 mM Tris-HCl pH 7.5, 50 mM NaCl, 1 mM DTT, 4% glycerol, room temperature, 30 min; GST-TFs on glutathione beads, 16-mer random dsDNA library, 0.1% formaldehyde crosslink after washing; high values mean tight binding
# FLI1 = target: T1, FLI1 (Homo sapiens, UniProt Q01543 1-452); conditions: protein: recombinant; tags: N-terminal GST; dsDNA, one strand shown
# T1 sequence: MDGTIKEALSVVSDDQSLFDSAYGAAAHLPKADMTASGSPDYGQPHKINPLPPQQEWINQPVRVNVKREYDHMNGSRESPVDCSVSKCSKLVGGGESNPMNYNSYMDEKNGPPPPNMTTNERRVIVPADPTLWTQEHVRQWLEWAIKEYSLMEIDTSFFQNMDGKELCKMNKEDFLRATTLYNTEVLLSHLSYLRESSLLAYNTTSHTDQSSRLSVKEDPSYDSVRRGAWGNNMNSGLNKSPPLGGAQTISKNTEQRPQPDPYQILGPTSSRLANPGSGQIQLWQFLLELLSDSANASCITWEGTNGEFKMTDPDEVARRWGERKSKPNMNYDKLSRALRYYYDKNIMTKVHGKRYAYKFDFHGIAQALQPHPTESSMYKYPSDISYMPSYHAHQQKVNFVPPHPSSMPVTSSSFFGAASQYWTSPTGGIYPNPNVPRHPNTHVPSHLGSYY
# How it was run: (§1)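 Binding signal is defined as a hexamer's read frequency for one factor over its frequency for the tag-only sample. To obtain reads, GST-fused human transcription factors were expressed in yeast, captured on glutathione beads, barcoded with DNA and pooled with that sample. Pools met 200 nmole of a 16-mer random double-stranded DNA library in Tris/NaCl/DTT/glycerol buffer for 30 min at room temperature before washing, 0.1% formaldehyde crosslinking, proximity ligation (BsaI/T4 ligase, 1 h, 37 °C), PCR and Illumina NextSeq500 sequencing.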
# ELK1 = target: T2, ELK1 (Homo sapiens, UniProt P19419 1-428); conditions: protein: recombinant; tags: N-terminal GST; dsDNA, one strand shown
# T2 sequence: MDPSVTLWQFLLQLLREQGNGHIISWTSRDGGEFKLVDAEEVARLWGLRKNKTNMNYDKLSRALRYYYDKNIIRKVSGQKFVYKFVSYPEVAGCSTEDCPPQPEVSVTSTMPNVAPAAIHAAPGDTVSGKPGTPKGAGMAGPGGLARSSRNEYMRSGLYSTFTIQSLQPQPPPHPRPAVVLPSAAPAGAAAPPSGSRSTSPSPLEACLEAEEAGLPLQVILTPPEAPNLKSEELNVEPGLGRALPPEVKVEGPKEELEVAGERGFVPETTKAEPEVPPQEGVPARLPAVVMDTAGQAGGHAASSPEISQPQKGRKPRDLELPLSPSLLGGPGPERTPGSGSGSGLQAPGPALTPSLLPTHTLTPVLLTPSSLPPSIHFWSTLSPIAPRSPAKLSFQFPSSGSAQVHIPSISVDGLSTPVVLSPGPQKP
# How it was run: as §1
# GABPA = target: T3, GABPA (Homo sapiens, UniProt Q06546 1-454); conditions: protein: recombinant; tags: N-terminal GST; dsDNA, one strand shown
# T3 sequence: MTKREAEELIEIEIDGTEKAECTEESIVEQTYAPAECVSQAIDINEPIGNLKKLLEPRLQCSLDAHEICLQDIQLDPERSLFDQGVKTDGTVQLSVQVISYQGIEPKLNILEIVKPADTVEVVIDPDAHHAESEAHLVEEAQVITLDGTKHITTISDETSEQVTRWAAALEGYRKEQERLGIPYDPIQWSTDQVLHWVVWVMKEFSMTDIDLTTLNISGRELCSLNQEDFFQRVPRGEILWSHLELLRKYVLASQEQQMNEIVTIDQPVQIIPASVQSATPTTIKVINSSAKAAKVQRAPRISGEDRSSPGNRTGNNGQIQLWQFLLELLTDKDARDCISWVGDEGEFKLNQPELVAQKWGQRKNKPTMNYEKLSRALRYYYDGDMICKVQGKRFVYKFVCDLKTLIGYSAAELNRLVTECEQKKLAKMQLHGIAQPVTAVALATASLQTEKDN
# How it was run: as §1
# ELF1 = ELF1 (Homo sapiens, UniProt P32519 1-619); conditions: protein: recombinant; tags: N-terminal GST; dsDNA, one strand shown
# Chain of ELF1 (P32519 whole entry): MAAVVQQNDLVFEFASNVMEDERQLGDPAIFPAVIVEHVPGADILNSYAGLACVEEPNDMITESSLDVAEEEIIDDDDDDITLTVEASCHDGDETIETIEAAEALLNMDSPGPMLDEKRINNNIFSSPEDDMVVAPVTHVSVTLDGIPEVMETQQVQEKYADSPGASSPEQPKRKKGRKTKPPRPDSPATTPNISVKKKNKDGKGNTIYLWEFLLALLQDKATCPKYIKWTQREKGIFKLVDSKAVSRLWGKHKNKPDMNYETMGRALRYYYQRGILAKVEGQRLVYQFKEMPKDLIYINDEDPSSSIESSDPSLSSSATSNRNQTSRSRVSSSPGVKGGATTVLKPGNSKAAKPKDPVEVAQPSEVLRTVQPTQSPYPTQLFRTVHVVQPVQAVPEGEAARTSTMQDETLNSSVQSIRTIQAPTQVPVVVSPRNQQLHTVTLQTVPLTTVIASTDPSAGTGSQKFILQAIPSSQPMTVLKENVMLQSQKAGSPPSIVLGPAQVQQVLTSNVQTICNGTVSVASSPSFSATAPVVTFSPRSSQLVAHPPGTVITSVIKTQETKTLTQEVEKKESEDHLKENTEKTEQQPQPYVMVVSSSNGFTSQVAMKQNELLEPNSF
# How it was run: as §1
# EHF = target: T4, EHF (Homo sapiens, UniProt Q9NZC4 1-300); conditions: protein: recombinant; tags: N-terminal GST; dsDNA, one strand shown
# T4 sequence: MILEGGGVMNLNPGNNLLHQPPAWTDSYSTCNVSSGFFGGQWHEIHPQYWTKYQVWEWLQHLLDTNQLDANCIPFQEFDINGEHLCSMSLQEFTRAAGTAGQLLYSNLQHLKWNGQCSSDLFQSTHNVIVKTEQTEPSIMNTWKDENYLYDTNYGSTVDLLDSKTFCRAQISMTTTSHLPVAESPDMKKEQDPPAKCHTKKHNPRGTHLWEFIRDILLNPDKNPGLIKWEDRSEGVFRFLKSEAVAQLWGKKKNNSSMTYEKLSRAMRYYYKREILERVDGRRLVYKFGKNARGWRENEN
# How it was run: as §1
# SPIB = SPIB (Homo sapiens, UniProt Q01892 1-262); conditions: protein: recombinant; tags: N-terminal GST; dsDNA, one strand shown
# Chain of SPIB (Q01892 whole entry): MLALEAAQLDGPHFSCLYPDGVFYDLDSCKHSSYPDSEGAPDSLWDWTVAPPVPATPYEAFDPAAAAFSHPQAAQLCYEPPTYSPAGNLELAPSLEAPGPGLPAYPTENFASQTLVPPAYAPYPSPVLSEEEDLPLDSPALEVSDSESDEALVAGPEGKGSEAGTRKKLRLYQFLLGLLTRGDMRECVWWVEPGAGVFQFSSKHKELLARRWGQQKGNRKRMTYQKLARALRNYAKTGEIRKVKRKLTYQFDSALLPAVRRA
# How it was run: as §1
# ELK3 = target: T5, ELK3 (Homo sapiens, UniProt P41970 1-407); conditions: protein: recombinant; tags: N-terminal GST; dsDNA, one strand shown
# T5 sequence: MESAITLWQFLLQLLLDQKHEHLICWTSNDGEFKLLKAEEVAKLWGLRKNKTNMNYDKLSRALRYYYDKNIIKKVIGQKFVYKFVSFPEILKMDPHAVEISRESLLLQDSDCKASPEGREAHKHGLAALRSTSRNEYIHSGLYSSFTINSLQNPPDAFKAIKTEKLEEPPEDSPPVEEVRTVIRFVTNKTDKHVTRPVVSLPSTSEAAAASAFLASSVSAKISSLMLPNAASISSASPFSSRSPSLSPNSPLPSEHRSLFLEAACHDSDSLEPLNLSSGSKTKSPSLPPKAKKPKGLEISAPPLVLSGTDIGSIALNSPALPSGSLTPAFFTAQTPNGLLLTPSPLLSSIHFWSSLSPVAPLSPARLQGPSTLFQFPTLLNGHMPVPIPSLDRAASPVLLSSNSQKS
# How it was run: as §1
# FEV = target: T6, FEV (Homo sapiens, UniProt Q99581 1-238); conditions: protein: recombinant; tags: N-terminal GST; dsDNA, one strand shown
# T6 sequence: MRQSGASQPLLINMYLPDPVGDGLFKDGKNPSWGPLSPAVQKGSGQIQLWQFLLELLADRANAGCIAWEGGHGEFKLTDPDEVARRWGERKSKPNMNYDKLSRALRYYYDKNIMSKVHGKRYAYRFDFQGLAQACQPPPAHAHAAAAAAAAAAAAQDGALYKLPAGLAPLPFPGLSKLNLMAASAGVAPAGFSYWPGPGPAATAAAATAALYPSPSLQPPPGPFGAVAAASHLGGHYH
# How it was run: as §1
# ETV5 = ETV5 (Homo sapiens, UniProt P41161 1-510); conditions: protein: recombinant; tags: N-terminal GST; dsDNA, one strand shown
# Chain of ETV5 (P41161 whole entry): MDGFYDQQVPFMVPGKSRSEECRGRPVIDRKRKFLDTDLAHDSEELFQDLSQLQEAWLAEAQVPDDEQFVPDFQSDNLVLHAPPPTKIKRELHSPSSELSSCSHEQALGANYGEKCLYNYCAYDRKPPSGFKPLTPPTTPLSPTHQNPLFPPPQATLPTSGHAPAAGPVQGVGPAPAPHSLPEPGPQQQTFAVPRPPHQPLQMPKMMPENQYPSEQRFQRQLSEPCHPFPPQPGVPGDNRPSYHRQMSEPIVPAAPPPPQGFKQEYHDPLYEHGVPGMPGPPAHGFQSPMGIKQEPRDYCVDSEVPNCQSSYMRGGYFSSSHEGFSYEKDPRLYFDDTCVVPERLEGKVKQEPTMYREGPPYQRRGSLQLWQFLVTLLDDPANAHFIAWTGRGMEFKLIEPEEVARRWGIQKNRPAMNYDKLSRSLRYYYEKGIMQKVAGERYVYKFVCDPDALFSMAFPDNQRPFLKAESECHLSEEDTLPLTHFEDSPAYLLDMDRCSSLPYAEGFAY
# How it was run: as §1
# HSF1 = HSF1 (Homo sapiens, UniProt Q00613 1-529); conditions: protein: recombinant; tags: N-terminal GST; chain copies: 3; dsDNA, one strand shown
# Chain of HSF1 (Q00613 whole entry): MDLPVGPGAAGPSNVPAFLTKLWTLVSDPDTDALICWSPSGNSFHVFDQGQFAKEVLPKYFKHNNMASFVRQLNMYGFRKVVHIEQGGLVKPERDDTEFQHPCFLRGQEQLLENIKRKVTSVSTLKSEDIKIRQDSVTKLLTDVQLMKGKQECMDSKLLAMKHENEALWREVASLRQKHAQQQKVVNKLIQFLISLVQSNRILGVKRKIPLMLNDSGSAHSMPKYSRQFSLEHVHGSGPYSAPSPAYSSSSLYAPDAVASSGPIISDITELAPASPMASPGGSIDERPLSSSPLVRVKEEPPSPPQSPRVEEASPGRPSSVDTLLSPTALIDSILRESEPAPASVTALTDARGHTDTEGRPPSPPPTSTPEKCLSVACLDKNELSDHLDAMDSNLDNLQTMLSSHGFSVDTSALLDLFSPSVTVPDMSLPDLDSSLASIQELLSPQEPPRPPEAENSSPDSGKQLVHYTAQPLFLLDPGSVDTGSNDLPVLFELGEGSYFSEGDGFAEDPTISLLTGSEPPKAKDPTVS
# How it was run: as §1
# SPIC = target: T7, SPIC (Homo sapiens, UniProt Q8N5J4 1-248); conditions: protein: recombinant; tags: N-terminal GST; dsDNA, one strand shown
# T7 sequence: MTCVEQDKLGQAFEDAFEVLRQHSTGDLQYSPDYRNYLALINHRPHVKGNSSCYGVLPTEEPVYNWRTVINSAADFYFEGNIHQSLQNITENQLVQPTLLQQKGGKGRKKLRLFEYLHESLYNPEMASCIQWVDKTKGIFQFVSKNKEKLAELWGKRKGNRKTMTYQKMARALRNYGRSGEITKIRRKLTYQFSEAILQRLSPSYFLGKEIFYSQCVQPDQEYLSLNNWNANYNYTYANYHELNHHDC
# How it was run: as §1
# ELF4 = ELF4 (Homo sapiens, UniProt Q99607 1-663); conditions: protein: recombinant; tags: N-terminal GST; dsDNA, one strand shown
# Chain of ELF4 (Q99607 whole entry): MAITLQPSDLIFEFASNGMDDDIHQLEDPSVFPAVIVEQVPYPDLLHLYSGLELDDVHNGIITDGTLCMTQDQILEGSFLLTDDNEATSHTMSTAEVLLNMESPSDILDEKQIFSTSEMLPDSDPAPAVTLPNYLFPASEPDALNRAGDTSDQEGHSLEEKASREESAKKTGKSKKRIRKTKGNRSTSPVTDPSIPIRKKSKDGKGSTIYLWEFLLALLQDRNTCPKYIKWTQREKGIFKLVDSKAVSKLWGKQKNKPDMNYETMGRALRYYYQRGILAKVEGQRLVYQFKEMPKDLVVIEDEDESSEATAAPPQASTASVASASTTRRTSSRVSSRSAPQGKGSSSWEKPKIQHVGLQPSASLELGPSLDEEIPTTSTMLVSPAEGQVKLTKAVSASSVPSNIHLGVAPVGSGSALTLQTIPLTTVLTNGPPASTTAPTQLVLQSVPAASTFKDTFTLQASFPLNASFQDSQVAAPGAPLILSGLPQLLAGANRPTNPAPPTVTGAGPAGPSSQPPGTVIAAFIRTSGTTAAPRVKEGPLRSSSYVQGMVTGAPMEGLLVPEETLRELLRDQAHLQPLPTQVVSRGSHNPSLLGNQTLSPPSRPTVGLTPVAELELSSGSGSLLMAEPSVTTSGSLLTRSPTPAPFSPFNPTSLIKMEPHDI
# How it was run: as §1
# ELK4 = target: T8, ELK4 (Homo sapiens, UniProt P28324-2 1-405); conditions: protein: recombinant; tags: N-terminal GST; dsDNA, one strand shown
# T8 sequence: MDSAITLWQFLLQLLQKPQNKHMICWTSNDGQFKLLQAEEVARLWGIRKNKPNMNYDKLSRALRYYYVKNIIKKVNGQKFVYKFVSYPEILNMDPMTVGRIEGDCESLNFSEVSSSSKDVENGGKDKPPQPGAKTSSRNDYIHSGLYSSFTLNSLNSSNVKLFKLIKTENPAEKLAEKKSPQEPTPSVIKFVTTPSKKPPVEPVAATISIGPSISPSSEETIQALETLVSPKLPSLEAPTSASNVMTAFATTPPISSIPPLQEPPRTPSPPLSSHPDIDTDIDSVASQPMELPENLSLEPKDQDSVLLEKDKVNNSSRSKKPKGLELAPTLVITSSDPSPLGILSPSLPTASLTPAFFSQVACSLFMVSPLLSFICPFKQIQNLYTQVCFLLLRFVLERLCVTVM
# How it was run: as §1
# ETV2 = target: T9, ETV2 (Homo sapiens, UniProt O00321 1-342); conditions: protein: recombinant; tags: N-terminal GST; dsDNA, one strand shown
# T9 sequence: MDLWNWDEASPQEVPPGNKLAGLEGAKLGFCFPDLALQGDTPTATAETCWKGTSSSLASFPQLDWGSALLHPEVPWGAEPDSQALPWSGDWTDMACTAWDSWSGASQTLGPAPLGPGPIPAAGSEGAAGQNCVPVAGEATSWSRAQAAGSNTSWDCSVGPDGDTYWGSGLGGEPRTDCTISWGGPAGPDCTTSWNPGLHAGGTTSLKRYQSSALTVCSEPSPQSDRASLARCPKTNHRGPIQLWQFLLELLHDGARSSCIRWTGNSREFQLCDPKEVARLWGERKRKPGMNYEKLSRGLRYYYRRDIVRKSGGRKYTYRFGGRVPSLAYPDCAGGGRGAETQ
# How it was run: as §1
# CRX = CRX (Homo sapiens, UniProt O43186 1-299); conditions: protein: recombinant; tags: N-terminal GST; dsDNA, one strand shown
# Chain of CRX (O43186 whole entry): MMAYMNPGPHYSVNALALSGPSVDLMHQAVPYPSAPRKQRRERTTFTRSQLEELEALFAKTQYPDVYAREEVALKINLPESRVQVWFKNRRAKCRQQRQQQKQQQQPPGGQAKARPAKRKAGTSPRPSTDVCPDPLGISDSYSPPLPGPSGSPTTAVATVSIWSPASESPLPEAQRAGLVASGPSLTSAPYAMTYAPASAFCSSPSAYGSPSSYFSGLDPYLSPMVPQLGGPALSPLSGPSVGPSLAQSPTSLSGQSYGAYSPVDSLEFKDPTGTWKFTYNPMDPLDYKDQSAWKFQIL
# How it was run: as §1
# ETV1 = ETV1 (Homo sapiens, UniProt P50549 1-477); conditions: protein: recombinant; tags: N-terminal GST; dsDNA, one strand shown
# Chain of ETV1 (P50549 whole entry): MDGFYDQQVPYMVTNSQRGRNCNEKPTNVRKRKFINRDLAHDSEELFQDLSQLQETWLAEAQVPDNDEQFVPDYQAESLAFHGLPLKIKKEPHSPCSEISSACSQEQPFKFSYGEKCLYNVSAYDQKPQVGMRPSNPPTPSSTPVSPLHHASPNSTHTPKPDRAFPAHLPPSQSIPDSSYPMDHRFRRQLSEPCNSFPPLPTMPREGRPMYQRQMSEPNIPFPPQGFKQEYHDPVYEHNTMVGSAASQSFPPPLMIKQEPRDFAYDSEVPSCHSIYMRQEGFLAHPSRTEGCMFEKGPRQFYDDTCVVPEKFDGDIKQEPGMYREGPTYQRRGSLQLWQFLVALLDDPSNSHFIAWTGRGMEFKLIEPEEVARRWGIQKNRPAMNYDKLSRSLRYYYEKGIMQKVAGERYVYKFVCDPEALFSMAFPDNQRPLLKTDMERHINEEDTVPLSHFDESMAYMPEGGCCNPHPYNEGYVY
# How it was run: as §1
sequence,measurement,setting,value
CAGAAT,binding signal,FLI1,"1 fold enrichment (6-mer frequency, TF over GST control)"
same,binding signal,ELK1,"1.01 fold enrichment (6-mer frequency, TF over GST control)"
same,binding signal,GABPA,"1.02 fold enrichment (6-mer frequency, TF over GST control)"
same,binding signal,ELF1,"1.03 fold enrichment (6-mer frequency, TF over GST control)"
same,binding signal,EHF,"1.05 fold enrichment (6-mer frequency, TF over GST control)"
same,binding signal,SPIB,"1.05 fold enrichment (6-mer frequency, TF over GST control)"
same,binding signal,ELK3,"1.01 fold enrichment (6-mer frequency, TF over GST control)"
same,binding signal,FEV,"1.05 fold enrichment (6-mer frequency, TF over GST control)"
same,binding signal,ETV5,"1.01 fold enrichment (6-mer frequency, TF over GST control)"
same,binding signal,HSF1,"2.05 fold enrichment (6-mer frequency, TF over GST control)"
same,binding signal,SPIC,"1.01 fold enrichment (6-mer frequency, TF over GST control)"
same,binding signal,ELF4,"1.13 fold enrichment (6-mer frequency, TF over GST control)"
same,binding signal,ELK4,"1.05 fold enrichment (6-mer frequency, TF over GST control)"
same,binding signal,ETV2,"1.13 fold enrichment (6-mer frequency, TF over GST control)"
same,binding signal,CRX,"1.34 fold enrichment (6-mer frequency, TF over GST control)"
same,binding signal,ETV1,"1.04 fold enrichment (6-mer frequency, TF over GST control)"
